# Reference: PubChem BioAssay (Tox21)
# Where “and” joins values, the source holds several entries; their conditions need not be identical. Equal entries are not always repeated. Records with an inconclusive call do not appear. Some compounds were tested as several samples or in several runs, with calls that do not always agree. Calls of active or inactive are those of the source. Calls come from the whole dose curve; as a rule, active = well fitted curve in the direction sought with a large enough effect in the repeat runs; inconclusive = weak or mixed curves; inactive = no such curve, though single readings can be large; an effect the other way counts as inactive or inconclusive. Starred links: 1 amine or outer side, 2 acyl side, 3 side chain; linkers in the order of their positions; H or OH if unused. Positions of bridges follow the written chain, without caps; N, C: chain ends. Non-standard residues stand in square brackets, D forms with d. Residues, ends and D or L forms follow the SMILES beside them. Chains are numbered I, II in the order given. Actinocin(9to1) = Cc1c2oc3c(C)ccc(C(=O)[*:1])c3nc-2c(C(=O)[*:2])c(N)c1=O; NMeV = CN[C@H](C(=O)O)C(C)C; Sar = CNCC(=O)O
# Key:
# [1] = Human pregnane X receptor (PXR) small molecule agonists, qHTS cell viability counter screen (AID 1346977); note: nearly all actives have a fitted effect of over 50% in size; note: potency is the fitted concentration of half-maximal effect
# How it was run: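 Cytotoxicity counter screen run in the same wells as the PXR luciferase assay, using PXR-Luc HepG2 cells in charcoal-stripped serum medium. Viability: CellTiter-Fluor fluorescence after 24hr compound treatment.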
# [2] = Caspase-3/7 induction in HepG2 cells by small molecules, qHTS assay (AID 1346978); note: nearly all actives have a fitted effect of over 15% in size; note: potency is the fitted concentration of half-maximal effect
# How it was run: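 Wild-type HepG2 cells, 2,000/well, settled 5 hr at 37 C and 5% CO2, then compound-treated for 17 hr; caspase-3/7 activity read by luminescent Caspase-Glo 3/7 after 30 min at room temperature.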
# [3] = Caspase-3/7 induction in CHO-K1 cells by small molecules, qHTS cell viability counter screen (AID 1346979); note: nearly all actives have a fitted effect of over 35% in size; note: potency is the fitted concentration of half-maximal effect
# How it was run: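 Cytotoxicity counter screen run in parallel with the caspase-3/7 assay: CHO-K1 cells, 16hr compound treatment at 37C, then CellTiter-Fluor for 1hr before fluorescence reading.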
# [4] = Caspase-3/7 induction in CHO-K1 cells by small molecules, qHTS assay (AID 1346980); note: nearly all actives have a fitted effect of over 15% in size; note: potency is the fitted concentration of half-maximal effect
# How it was run: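 Wild-type CHO-K1 cells exposed to compounds for 17hr at 37 C, 5% CO2. Caspase-3/7 activity then measured by Caspase-Glo 3/7 luminescence after 30min at room temperature.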
# [5] = Caspase-3/7 induction in HepG2 cells by small molecules, qHTS cell viability counter screen (AID 1346981); note: nearly all actives have a fitted effect of over 30% in size; note: potency is the fitted concentration of half-maximal effect; for activity change, negative = cytotoxicity: series mostly up to about 92 µM
# How it was run: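 After a 5-hr attachment period at 37 C and 5% CO2, wild-type HepG2 cells received compounds in DMSO. Sixteen hours later CellTiter-Fluor was dispensed and the fluorescent signal quantified after a further hour.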
# [6] = target: Nuclear receptor subfamily 1 group I member 2 (Homo sapiens) (UniProt O75469); assay: Human pregnane X receptor (PXR) small molecule agonists, qHTS assay (AID 1346982); note: nearly all actives have a fitted effect of over 35% in size; note: potency is the fitted concentration of half-maximal effect
# Sequence of Nuclear receptor subfamily 1 group I member 2 (Homo sapiens) (O75469 whole entry, looked up): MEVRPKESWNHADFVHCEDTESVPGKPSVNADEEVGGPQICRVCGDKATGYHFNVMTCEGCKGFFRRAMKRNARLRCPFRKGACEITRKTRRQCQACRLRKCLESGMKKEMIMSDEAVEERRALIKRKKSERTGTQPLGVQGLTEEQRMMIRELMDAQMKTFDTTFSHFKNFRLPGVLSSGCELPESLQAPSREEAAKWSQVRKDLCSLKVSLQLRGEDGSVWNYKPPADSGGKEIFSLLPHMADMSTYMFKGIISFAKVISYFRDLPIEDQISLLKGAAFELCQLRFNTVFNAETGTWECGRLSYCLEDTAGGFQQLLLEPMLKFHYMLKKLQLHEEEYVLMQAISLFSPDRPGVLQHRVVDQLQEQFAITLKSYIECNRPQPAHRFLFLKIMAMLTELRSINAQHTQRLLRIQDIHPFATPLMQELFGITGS
# How it was run: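 Tox21 qHTS; PXR-Luc HepG2; compounds pinned from DMSO; 24 hr, 37 C; ONE-Glo luciferase detection, 30 min room temperature.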
# [7] = target: Nuclear receptor subfamily 1 group I member 2 (Homo sapiens) (UniProt O75469); assay: CYP3A4 induction through human pregnane X receptor (PXR) by small molecules, qHTS assay (AID 1346984); note: nearly all actives have a fitted effect of over 40% in size
# How it was run: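 Cells (DPX-2; HepG2 with PXR element plus CYP3A4-promoter luciferase) settled 5hr, then were treated 24hr at 37C. A 3hr, 3uM-final Luciferin-IPA step preceded luminescence measurement with One-Glo.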
# [8] = target: Nuclear receptor subfamily 1 group I member 2 (Homo sapiens) (UniProt O75469); assay: Human pregnane X receptor (PXR) activation by small molecules, qHTS assay (AID 1346985); note: nearly all actives have a fitted effect of over 40% in size; note: potency is the fitted concentration of half-maximal effect
# How it was run: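 DPX-2 cells (HepG2 co-transfected with a PXR response element and a CYP3A4-promoter luciferase construct) were seeded at 2,000 per well, rested 5 hr at 37C, then exposed to DMSO-dissolved compounds for 24 hr. Activation was read as luciferase luminescence.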
# [9] = target: Cytochrome P450 2D6 (Homo sapiens) (UniProt P10635); assay: Cytochrome P450 Family 2 Subfamily D Member 6 (CYP2D6) small molecule antagonists: luciferase reporter qHTS assay (AID 1671196); note: nearly all actives have a fitted effect of over 50% in size; note: potency is the fitted concentration of half-maximal effect; for activity change, negative = inhibition: series mostly up to about 120 µM
# Sequence of Cytochrome P450 2D6 (Homo sapiens) (P10635 whole entry, looked up): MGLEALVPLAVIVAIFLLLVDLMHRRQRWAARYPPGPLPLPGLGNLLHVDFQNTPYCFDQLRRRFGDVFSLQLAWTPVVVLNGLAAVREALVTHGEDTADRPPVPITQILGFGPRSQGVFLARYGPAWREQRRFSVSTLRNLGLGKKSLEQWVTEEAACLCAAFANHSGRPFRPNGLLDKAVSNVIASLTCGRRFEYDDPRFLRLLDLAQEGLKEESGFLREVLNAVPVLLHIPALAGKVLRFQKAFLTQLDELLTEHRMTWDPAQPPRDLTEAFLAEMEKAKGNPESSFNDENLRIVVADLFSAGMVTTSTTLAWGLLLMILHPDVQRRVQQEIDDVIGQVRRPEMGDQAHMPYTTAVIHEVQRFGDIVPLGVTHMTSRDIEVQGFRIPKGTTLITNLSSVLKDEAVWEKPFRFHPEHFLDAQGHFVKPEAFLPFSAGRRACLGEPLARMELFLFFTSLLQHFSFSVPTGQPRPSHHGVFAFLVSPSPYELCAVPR
# How it was run: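 Room-temperature luminescent CYP2D6 activity assay: compound preincubated 10 min with enzyme–substrate mix, NADPH-initiated reaction 1 h, detection reagent 20 min before reading.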
# [10] = target: Cytochrome P450 2C19 (Homo sapiens) (UniProt P33261); assay: Cytochrome P450 Family 2 Subfamily C Member 19 (CYP2C19) small molecule antagonists: luciferase reporter qHTS assay (AID 1671197); note: nearly all actives have a fitted effect of over 65% in size; note: potency is the fitted concentration of half-maximal effect; for activity change, negative = inhibition: series mostly up to about 120 µM
# Sequence of Cytochrome P450 2C19 (Homo sapiens) (P33261 whole entry, looked up): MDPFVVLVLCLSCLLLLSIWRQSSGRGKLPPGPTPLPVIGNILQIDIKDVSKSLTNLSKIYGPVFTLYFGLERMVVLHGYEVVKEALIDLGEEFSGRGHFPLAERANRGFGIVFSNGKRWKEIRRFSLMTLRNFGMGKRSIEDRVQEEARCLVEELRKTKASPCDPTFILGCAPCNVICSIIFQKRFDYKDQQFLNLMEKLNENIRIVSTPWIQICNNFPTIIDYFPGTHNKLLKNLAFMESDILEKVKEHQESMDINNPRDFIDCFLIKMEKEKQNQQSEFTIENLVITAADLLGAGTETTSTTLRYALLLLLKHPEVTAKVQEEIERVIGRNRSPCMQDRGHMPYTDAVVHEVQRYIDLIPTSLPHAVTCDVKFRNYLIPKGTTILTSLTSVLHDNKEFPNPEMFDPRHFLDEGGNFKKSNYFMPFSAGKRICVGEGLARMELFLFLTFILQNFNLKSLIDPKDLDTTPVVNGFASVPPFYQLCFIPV
# How it was run: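 Enzyme-substrate mix with proluciferin substrate (P450-Glo CYP2C19 system) preincubated with compounds 10 min at room temperature; NADPH regeneration solution added, 37C for 1 h; detection reagent stops reaction, luminescence read after 20 min. Ketoconazole positive control.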
# [11] = target: Cytochrome P450 2C9 (Homo sapiens) (UniProt P11712); assay: Cytochrome P450 Family 2 Subfamily C Member 9 (CYP2C9) small molecule antagonists: luciferase reporter qHTS assay (AID 1671198); note: nearly all actives have a fitted effect of over 50% in size; note: potency is the fitted concentration of half-maximal effect; for activity change, negative = inhibition: series mostly up to about 120 µM
# Sequence of Cytochrome P450 2C9 (Homo sapiens) (P11712 whole entry, looked up): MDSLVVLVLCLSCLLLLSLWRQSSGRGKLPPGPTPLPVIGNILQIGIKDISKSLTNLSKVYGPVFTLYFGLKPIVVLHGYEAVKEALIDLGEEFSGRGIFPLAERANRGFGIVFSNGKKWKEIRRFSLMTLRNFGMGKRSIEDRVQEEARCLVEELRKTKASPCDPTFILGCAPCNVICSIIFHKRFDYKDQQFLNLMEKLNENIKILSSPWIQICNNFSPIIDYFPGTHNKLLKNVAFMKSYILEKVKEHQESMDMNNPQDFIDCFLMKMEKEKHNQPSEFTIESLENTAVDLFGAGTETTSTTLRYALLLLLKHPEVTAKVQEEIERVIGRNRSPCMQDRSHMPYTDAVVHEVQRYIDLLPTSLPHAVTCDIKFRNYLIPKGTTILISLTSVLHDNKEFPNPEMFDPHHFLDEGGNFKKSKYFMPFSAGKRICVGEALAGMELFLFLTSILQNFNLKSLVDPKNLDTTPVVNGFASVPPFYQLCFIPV
# How it was run: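 P450-Glo proluciferin substrate with CYP2C9 enzyme; 10 min RT preincubation, then NADPH regeneration 1 h at 37C; luciferin detection reagent 20 min RT, luminescence in relative luminescence units.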
# [12] = target: Cytochrome P450 1A2 (Homo sapiens) (UniProt P05177); assay: Cytochrome P450 Family 1 Subfamily A Member 2 (CYP1A2) small molecule antagonists: luciferase reporter qHTS assay (AID 1671199); note: nearly all actives have a fitted effect of over 50% in size; note: potency is the fitted concentration of half-maximal effect; for activity change, negative = inhibition: series mostly up to about 120 µM
# Sequence of Cytochrome P450 1A2 (Homo sapiens) (P05177 whole entry, looked up): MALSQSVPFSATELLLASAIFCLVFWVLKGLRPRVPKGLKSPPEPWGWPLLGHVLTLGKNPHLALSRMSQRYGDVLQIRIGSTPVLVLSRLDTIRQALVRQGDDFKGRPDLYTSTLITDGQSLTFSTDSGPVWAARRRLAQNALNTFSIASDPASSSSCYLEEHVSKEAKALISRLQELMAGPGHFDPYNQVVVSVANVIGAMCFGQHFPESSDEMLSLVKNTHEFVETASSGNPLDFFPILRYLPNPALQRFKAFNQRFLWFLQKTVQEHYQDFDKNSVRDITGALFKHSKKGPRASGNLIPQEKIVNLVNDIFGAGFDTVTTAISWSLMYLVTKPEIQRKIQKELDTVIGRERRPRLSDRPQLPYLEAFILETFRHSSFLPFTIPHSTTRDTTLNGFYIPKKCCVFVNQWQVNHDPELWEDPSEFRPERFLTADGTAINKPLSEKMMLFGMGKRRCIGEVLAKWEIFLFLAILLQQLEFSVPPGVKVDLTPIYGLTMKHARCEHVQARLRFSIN
# How it was run: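 Room-temperature CYP1A2 reaction with proluciferin substrate: compounds added from DMSO, 10 min preincubation, NADPH regeneration for 1 h. Luciferin detection reagent then added; luminescence recorded as RLU.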
# [13] = target: Voltage-gated inwardly rectifying potassium channel KCNH2 (Homo sapiens) (UniProt Q12809); assay: Human Ether-a-go-go-Related Gene (hERG) channel small molecule antagonists: fluorescence cell-based qHTS assay (AID 1671200); note: nearly all actives have a fitted effect of over 50% in size; note: potency is the fitted concentration of half-maximal effect;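 for activity change, negative = inhibition: hERG-expressing U2OS cells given a thallium stimulus after FluxOR II dye loading; series mostly up to about 77 µM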
# Sequence of Voltage-gated inwardly rectifying potassium channel KCNH2 (Homo sapiens) (Q12809 whole entry, looked up): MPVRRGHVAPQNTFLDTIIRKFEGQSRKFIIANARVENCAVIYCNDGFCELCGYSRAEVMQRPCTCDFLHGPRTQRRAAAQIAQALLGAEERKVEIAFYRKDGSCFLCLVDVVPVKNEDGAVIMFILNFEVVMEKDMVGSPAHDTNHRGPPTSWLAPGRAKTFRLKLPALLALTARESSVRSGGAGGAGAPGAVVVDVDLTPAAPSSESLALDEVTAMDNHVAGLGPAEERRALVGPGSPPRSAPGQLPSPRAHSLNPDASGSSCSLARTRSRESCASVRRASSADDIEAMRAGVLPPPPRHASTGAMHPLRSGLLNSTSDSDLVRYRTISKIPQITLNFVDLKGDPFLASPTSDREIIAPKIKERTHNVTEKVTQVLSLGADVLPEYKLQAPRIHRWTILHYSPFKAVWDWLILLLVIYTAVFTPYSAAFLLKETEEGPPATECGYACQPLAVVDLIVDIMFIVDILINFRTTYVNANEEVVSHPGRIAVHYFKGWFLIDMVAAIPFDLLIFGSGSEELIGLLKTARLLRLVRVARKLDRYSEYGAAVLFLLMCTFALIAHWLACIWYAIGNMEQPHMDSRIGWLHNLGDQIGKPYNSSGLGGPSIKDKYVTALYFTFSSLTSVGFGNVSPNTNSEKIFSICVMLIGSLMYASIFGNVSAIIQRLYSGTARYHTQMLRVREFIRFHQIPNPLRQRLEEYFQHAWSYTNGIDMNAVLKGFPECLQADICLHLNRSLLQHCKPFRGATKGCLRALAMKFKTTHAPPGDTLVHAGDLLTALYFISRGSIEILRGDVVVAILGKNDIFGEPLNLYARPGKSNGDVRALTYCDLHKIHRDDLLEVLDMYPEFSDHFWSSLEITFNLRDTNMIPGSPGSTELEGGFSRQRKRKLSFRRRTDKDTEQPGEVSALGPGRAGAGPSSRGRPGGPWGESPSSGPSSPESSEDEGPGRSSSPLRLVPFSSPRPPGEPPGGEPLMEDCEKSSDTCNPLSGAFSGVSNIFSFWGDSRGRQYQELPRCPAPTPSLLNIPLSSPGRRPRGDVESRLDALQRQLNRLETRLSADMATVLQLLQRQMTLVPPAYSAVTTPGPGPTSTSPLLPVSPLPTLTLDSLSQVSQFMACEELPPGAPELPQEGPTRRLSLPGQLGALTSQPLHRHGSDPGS
# How it was run: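 Fluorescence at 540 nm emission (480 nm excitation) was recorded kinetically for 2 min at 1-second intervals once the thallium-containing stimulus reached cells previously loaded with FluxOR II dye.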
# [14] = target: Cytochrome P450 3A4 (Homo sapiens) (UniProt P08684); assay: Cytochrome P450 Family 3 Subfamily A Member 4 (CYP3A4) small molecule antagonists: luciferase reporter qHTS assay (AID 1671201); note: nearly all actives have a fitted effect of over 50% in size; note: potency is the fitted concentration of half-maximal effect; for activity change, negative = inhibition: series mostly up to about 120 µM
# Sequence of Cytochrome P450 3A4 (Homo sapiens) (P08684 whole entry, looked up): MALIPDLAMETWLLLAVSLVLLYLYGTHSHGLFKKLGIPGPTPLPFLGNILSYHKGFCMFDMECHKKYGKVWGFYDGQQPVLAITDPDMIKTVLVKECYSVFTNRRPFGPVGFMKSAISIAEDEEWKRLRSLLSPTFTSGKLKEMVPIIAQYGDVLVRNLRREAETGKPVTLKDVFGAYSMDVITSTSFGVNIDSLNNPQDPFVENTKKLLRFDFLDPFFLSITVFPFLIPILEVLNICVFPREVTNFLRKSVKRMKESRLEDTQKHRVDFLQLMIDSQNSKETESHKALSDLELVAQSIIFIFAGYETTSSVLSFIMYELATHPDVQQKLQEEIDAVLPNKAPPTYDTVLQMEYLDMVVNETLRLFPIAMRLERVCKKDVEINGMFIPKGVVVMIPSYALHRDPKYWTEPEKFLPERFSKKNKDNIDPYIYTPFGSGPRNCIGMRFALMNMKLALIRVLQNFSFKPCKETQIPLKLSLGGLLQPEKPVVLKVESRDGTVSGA
# How it was run: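 qHTS, 1536-well. CYP3A4 + proluciferin substrate, cpd 10 min RT → NADPH regen 1 h RT → detection reagent 20 min → luminescence (RLU). Ketoconazole positive control.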
# [15] = target: Nuclear receptor subfamily 1 group I member 2 (Rattus norvegicus) (UniProt Q9R1A7); assay: Rat pregnane X receptor (rPXR) activation by small molecules, qHTS assay (AID 1346983); settings: rPXR luciferase reporter cells, One-Glo luminescence, 24 h; stronger effect = higher value; note: nearly all actives have a fitted effect of over 20% in size
# Sequence of Nuclear receptor subfamily 1 group I member 2 (Rattus norvegicus) (Q9R1A7 whole entry, looked up): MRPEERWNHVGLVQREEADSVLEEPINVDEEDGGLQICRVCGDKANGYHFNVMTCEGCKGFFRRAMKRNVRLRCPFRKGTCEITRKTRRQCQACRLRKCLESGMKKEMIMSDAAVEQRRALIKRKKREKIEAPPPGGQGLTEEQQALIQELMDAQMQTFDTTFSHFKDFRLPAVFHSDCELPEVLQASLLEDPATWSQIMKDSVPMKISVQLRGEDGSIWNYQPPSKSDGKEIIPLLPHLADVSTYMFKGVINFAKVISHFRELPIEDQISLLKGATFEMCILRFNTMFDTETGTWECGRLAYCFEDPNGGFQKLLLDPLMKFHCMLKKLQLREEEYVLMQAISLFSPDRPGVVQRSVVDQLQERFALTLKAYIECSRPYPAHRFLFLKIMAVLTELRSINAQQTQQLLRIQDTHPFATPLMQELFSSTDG
# How it was run: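 Cell-based rPXR activation assay: rPXR cells, 2,000 per well, rested 5hr at 37 C, then exposed to compounds in DMSO for 24 hr at 37 C. Luciferase activity read by One-Glo luminescence after 30 min at room temperature.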
# % is set by controls: 0 for no effect and ±100 for the full control effect.
compound,measurement,setting,value
"Cc1c2oc3c(C)ccc(C(=O)N[C@@H]4C(=O)N[C@H](C(C)C)C(=O)N5CCC[C@H]5C(=O)N(C)CC(=O)N(C)[C@@H](C(C)C)C(=O)O[C@@H]4C)c3nc-2c(C(=O)N[C@@H]2C(=O)N[C@H](C(C)C)C(=O)N3CCC[C@H]3C(=O)N(C)CC(=O)N(C)[C@@H](C(C)C)C(=O)O[C@@H]2C)c(N)c1=O (I: T[dV]P[Sar][NMeV] / II: T[dV]P[Sar][NMeV]; ester I:1-I:C, II:1-II:C; linker I:N-II:N via Actinocin(9to1))",Potency,[1],29.8 nM (active) and 47.3 nM (active)
same,Potency,[2],13.3 nM (active) and 18.8 nM (active)
same,Potency,[3],375 nM (active) and 188 nM (active)
same,Potency,[4],188 nM (active) and 335 nM (active)
same,Potency,[5],29.8 µM (active) and 15 µM (active)
same,Potency,[6],inactive
same,Potency,[7],inactive
same,Potency,[8],inactive
same,Potency,[9],inactive
same,Potency,[10],inactive
same,Potency,[11],inactive
same,Potency,[12],inactive
same,Potency,[13],inactive
same,Potency,[14],inactive
CC(=O)O[C@]1(C(C)=O)CC[C@H]2[C@@H]3C[C@H](C)C4=CC(=O)CC[C@]4(C)[C@H]3CC[C@@]21C,Potency,[1],inactive
same,Potency,[2],inactive
same,Potency,[3],inactive
same,Potency,[4],inactive
same,Potency,[5],inactive
same,Potency,[6],5.44 µM (active)
same,Potency,[7],inactive
same,Potency,[8],1.58 µM (active)
same,Potency,[9],inactive
same,Potency,[10],15.9 µM (active)
same,Potency,[11],3.99 µM (active) and 13.8 µM (active)
same,Potency,[12],inactive
same,Potency,[13],inactive
c1ccc2cc3c(ccc4ccccc43)cc2c1,Potency,[1],inactive
same,Potency,[2],inactive
same,Potency,[3],inactive
same,Potency,[4],inactive
same,Potency,[5],inactive
same,Potency,[6],27.4 µM (active) and 10.9 µM (active)
same,Potency,[9],35.7 µM (active)
same,Potency,[10],50.2 µM (active)
same,Potency,[11],25.2 µM (active)
same,Potency,[12],897 nM (active) and 894 nM (active)
same,Potency,[13],inactive
same,Potency,[14],inactive
CC(C)(C)NCC(O)c1cc(O)cc(O)c1 (stereo unspecified),Potency,[1],inactive
same,Potency,[2],inactive
same,Potency,[3],inactive
same,Potency,[4],inactive
same,Potency,[5],inactive
same,Potency,[6],inactive
same,max activation,[15],3.93% (inactive)
same,Potency,[7],inactive
same,Potency,[8],inactive
same,Potency,[9],38.9 µM (active)
same,Potency,[10],inactive
same,Potency,[12],inactive
same,Potency,[13],inactive
same,Potency,[14],inactive
C1COC(NC(C2CC2)C2CC2)=N1,Potency,[1],inactive
same,Potency,[2],inactive
same,Potency,[3],inactive
same,Potency,[4],inactive
same,Potency,[5],inactive
same,Potency,[6],inactive
same,Potency,[9],15.5 µM (active)
same,Potency,[10],inactive
same,Potency,[11],inactive
same,Potency,[12],inactive
same,Potency,[13],inactive
same,Potency,[14],inactive
Oc1ccc(Cl)cc1Cc1cc(Cl)ccc1O,Potency,[1],35.5 µM (active) and 30.6 µM (active) and 16.8 µM (active)
same,Potency,[2],inactive
same,Potency,[3],44.1 µM (active) and 38.6 µM (active) and 29.8 µM (active)
same,Potency,[4],inactive
same,Potency,[5],55.5 µM (active)
same,Potency,[6],22.1 µM (active) and 27.3 µM (active)
same,max activation,[15],-2.03% (inactive)
same,Potency,[8],inactive
same,Potency,[10],3.62 µM (active) and 2.83 µM (active) and 3.09 µM (active)
same,Potency,[11],8.11 µM (active) and 5.64 µM (active) and 4.9 µM (active)
same,Potency,[12],36.2 µM (active) and 39.9 µM (active) and 15.5 µM (active)
same,Potency,[13],inactive
CC(C)CCCCCCc1ccc(O)cc1,Potency,[1],50.1 µM (active)
same,Potency,[2],55.4 µM (active) and 68.6 µM (active)
same,Potency,[3],44 µM (active) and 61.1 µM (active)
same,Potency,[4],24.8 µM (active)
same,Potency,[5],55.4 µM (active)
same,Potency,[6],22.1 µM (active) and 9.69 µM (active)
same,max activation,[15],-6.01% (inactive)
same,Potency,[7],inactive
same,Potency,[8],28.2 µM (active)
same,Potency,[9],40.6 µM (active) and inactive
same,Potency,[10],3.62 µM (active) and 4.48 µM (active)
same,Potency,[11],9.1 µM (active) and 12.6 µM (active)
same,Potency,[12],28.8 µM (active)
same,Potency,[13],39.6 µM (active)
same,Potency,[14],16.2 µM (active)
CCCCCC(=O)O[C@]1(C(C)=O)CC[C@H]2[C@@H]3CCC4=CC(=O)CC[C@]4(C)[C@H]3CC[C@@]21C,Potency,[1],43 µM (active)
same,Potency,[2],inactive
same,Potency,[3],60.7 µM (active) and 33.5 µM (active)
same,Potency,[4],inactive
same,Potency,[5],60.7 µM (active)
same,Potency,[6],9.62 µM (active) and 11.9 µM (active)
same,Potency,[9],6.28 µM (active) and inactive
same,Potency,[10],17.7 µM (active) and 17.4 µM (active)
same,Potency,[11],7.91 µM (active) and 11 µM (active)
same,Potency,[12],inactive
same,Potency,[13],19.4 µM (active)
CCCCCCCCCCCCCCCCCl,"activity change, negative = cytotoxicity",[1],0.261% [at 19 µM] (inactive)
same,caspase activation,[2],-0.588% [at 19 µM] (inactive)
same,"activity change, negative = cytotoxicity",[3],-2.27% [at 19 µM] (inactive)
same,caspase-3/7 activation,[4],-1.24% [at 19 µM] (inactive)
same,"activity change, negative = cytotoxicity",[5],-0.832% [at 19 µM] (inactive)
same,activation,[6],-2.47% [at 19 µM] (inactive)
same,"activity change, negative = inhibition",[9],0.322% [at 23.6 µM] (inactive)
same,"activity change, negative = inhibition",[10],-0.542% [at 23.6 µM] (inactive)
same,"activity change, negative = inhibition",[11],1.72% [at 23.6 µM] (inactive)
same,Potency,[12],inactive
same,"activity change, negative = inhibition",[13],-0.466% [at 15.8 µM] (inactive)
same,"activity change, negative = inhibition",[14],3.48% [at 23.6 µM] (inactive)
OCCOCCN1CCN(C(c2ccccc2)c2ccc(Cl)cc2)CC1 (stereo unspecified),Potency,[1],24 µM (active)
same,Potency,[2],53.8 µM (active) and inactive
same,Potency,[3],53.8 µM (active) and inactive
same,Potency,[4],inactive
same,Potency,[5],21.4 µM (active) and inactive
same,Potency,[6],8.52 µM (active) and inactive
